Calls of active or inactive are those of the source.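 Rule for the calls, unless noted: active = viability loss from added drug above about 55%, and viability with drug at most 40%, in both replicates (limit read from the data, passing the limit was not always enough); inconclusive = both conditions met in only one replicate; inactive = neither replicate meets both conditions.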
Key:
[1] = reduced viability of SK-BR-3 breast cancer cells – cell-based, 24 h, human, pilot screen (AID 572;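 active = viability at or below 10% of carrier control in both of two separate runs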;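 note: compound exposure lasted between 18 and 24 h rather than exactly 24 h; 100% = carrier-treated control wells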); conditions: SK-BR-3 viability, CellTiter-Glo luminescence, at 10 µM, stronger effect = lower value
[2] = H69AR cell proliferation blockers – human, duplicate replicates, primary screen (AID 580;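 active = viability at or under a set limit in both replicates, limit being median viability minus 3 SD, cut at about 48% in these data, passing the limit was not always enough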;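 note: 100% = mean luminescence of untreated wells and 0% = no signal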); conditions: H69AR lung tumor cells viability, ATP luminescence, 72 h; at 10 µM; stronger effect = lower value
[3] = MRP1 drug-resistance reversers in H69AR cells – cell-based, doxorubicin co-treatment, pilot screen (AID 601); conditions: CellTiter-Glo, 72 h, at 10 µM; for differential viability (reversal): stronger effect = higher value
[4] = yeast transport mutant growth inhibition pilot in 384-well plates, post-Golgi transport modulator project (AID 636; in the data active = inhibition above about 31%); conditions: absorbance 615 nm, about 18 h, stronger effect = higher value
[5] = growth suppression of yeast trafficking mutant, preliminary HTS, modulators of trafficking downstream of Golgi apparatus project, 1536-format plate, OD 615 nm (AID 637; in the data active = inhibition above about 30%); conditions: yeast transport mutant growth, absorbance 615 nm, 18 h; stronger effect = higher value
[6] = HUVEC growth inhibition – cell-based, human, primary screen (AID 575;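 active = viability at or below 30% in both replicate assays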;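 note: 100% = median of untreated cell wells with 0.1% DMSO on each plate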); conditions: HUVEC proliferation, CellTiter-Glo luminescence, 72 h; at 10 µM; stronger effect = lower value
[7] = H69AR cells + 2 uM doxorubicin, measured here: viability with 2 uM doxorubicin, stronger effect = lower value
[8] = H69AR cells, compound alone cytotoxicity

SMILES	viability [1]	viability [2]	differential viability (reversal) ([3]; H69AR cells + 2 uM doxorubicin)	viability [3, 7]	viability [3, 8]	inhibition [4]	inhibition [5]	viability [6]
COc1ccccc1NC(=O)c1oc2ccccc2c1NC(=O)c1cc(OC)c(OC)c(OC)c1	56.5% (inactive)	16.9% (active)	-18.4% (inactive)	35.3%	16.9%	-3.33% (inactive)	-2.1% (inactive)	–
COc1cccc(CN2C(=O)C3(C(C#N)=C(N)OC4=C3C(=O)CCC4)c3ccccc32)c1 (stereo not given)	104% (inactive)	–	-2.01% (inactive)	12.6%	10.6%	84.2% (active)	51.6% (active)	–
COc1cc2c(OC)cccc2cc1C(=O)O	–	88.2% (inactive)	2.57% (inactive)	85.7%	88.2%	-1.32% (inactive)	12.1% (inactive)	95% (inactive)
Cc1ccc2[nH]c3c(c2c1)CN(C(=O)CN1CCN(c2cccc(C)c2C)CC1)CC3	79% (inactive)	–	-6.55% (inactive)	37.6%	31%	0% (inactive)	4.36% (inactive)	–
C=C(CC)C(=O)c1ccc(OCC(=O)O)c(Cl)c1Cl	86% (inactive)	–	0.86% (inactive)	48.5%	49.4%	-2.47% (inactive)	-0.5% (inactive)	–
CNCCCN1c2ccccc2CCc2ccccc21	–	90.4% (inactive)	14.6% (inactive)	75.8%	90.4%	–	–	82.1% (inactive)
COc1cc2c(cc1OC)CN(Cc1nc3ccsc3c(=O)[nH]1)CC2	–	92.2% (inactive)	7.59% (inactive)	84.6%	92.2%	-2.73% (inactive)	3.17% (inactive)	99.5% (inactive)
CCOc1ccc(OCc2cccc(C(=O)N3CCOCC3)c2)cc1	–	94.5% (inactive)	0.305% (inactive)	94.2%	94.5%	-5.87% (inactive)	2.7% (inactive)	83.9% (inactive)
CC(=O)C(Sc1ncnc2c1nnn2-c1ccc(F)cc1)C(=O)N(C)C (stereo not given)	136% (inactive)	–	-12.3% (inactive)	61%	48.7%	-3.12% (inactive)	4.1% (inactive)	–
CNCCCC12CCC(c3ccccc31)c1ccccc12	–	70.1% (inactive)	6.27% (inactive)	63.8%	70.1%	–	–	77.4% (inactive)
Cc1nc(C)c(C(=O)C2=C(O)C(=O)N(CCN3CCOCC3)C2c2ccco2)s1 (stereo not given)	–	86.3% (inactive)	-3.34% (inactive)	89.7%	86.3%	-4.8% (inactive)	3.02% (inactive)	109% (inactive)
CCOc1ccc(N(C)S(=O)(=O)c2ccc3[nH]cc(C(=O)NCC4CCCO4)c(=O)c3c2)cc1 (stereo not given)	–	87.9% (inactive)	5.04% (inactive)	82.9%	87.9%	-2.86% (inactive)	-3.17% (inactive)	73.7% (inactive)
COc1ccccc1-n1c(C)nnc1SCC(=O)Nc1cccc(C(C)=O)c1	–	104% (inactive)	6.48% (inactive)	97%	104%	-4.4% (inactive)	17.9% (inactive)	101% (inactive)
COc1ccccc1N1CCN(Cc2nc(N)nc(Nc3ccc(C)c(Cl)c3)n2)CC1	104% (inactive)	–	-26.3% (inactive)	65.1%	38.8%	-1.3% (inactive)	-3.28% (inactive)	–
COc1cc2nc(N3CCN(C(=O)C4COc5ccccc5O4)CC3)nc(N)c2cc1OC (stereo not given)	59% (inactive)	–	-15.4% (inactive)	23.7%	8.23%	-0.65% (inactive)	6.83% (inactive)	–
COc1ccc(Cl)cc1N1CCN(CCNC(=O)Nc2ccccc2C)CC1	85% (inactive)	–	-22.7% (inactive)	71.4%	48.7%	-4.93% (inactive)	4.91% (inactive)	–
O=C(NC1CC1)c1cccc(Nc2ccc(-c3ccc4c(c3)OCCO4)nn2)c1	76% (inactive)	–	-12% (inactive)	61.2%	49.1%	-0.81% (inactive)	-5.82% (inactive)	–
Cc1cc(-n2c(C)cc(C(=O)CSc3nnnn3-c3ccc(Cl)cc3)c2C)no1	81.5% (inactive)	–	4.86% (inactive)	44.3%	49.2%	-3.73% (inactive)	-5.56% (inactive)	–
O=C(Nc1nc(-c2ccc(S(=O)(=O)N3CCCCCC3)cc2)cs1)c1cccs1	–	64.6% (inactive)	-4.63% (inactive)	69.2%	64.6%	-6.62% (inactive)	-3.81% (inactive)	73.6% (inactive)

— PubChem BioAssay
